Results as given in PubChem BioAssay AID1159580 (chemical genetic matrix, 2015).
Where “and” joins values, the source holds several entries; their conditions need not be identical. Equal values may be shown once. The campaign covered roughly 5,500 compounds. About 2,000 (36%) were called active. Not shown: some 18% with an inconclusive outcome. No stated cut-off is given here; in the data, active means normalized growth mostly below about 0.91 (no sharp cut-off); inconclusive means no clear call, values can overlap the other calls; inactive means mostly above about 0.92. The list shows a part of the results.

Experiment: chemical genetic growth profiling, strain panel (AID 1159580);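 further: tested at 20 µM; growth read once vehicle control cultures reached saturation at 30 °C; 1 = growth at the plate median or of vehicle wells; lower values mean less growth of the strain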
Conditions: S. cerevisiae deletion strains, growth OD

Measured: normalized growth

CC(C)c1c(O)c(-c2cc3c(c(C(C)C)c2O)CCC2C(C)(C)CCC[C@]32C)cc2c1CCC1C(C)(C)CCC[C@]21C (stereo partly specified)
inactive: locus YAL013W, strain DEP1, hits give low values 1.01 | locus YAL021C, strain ccr4, hits give low values 0.987 | locus YAL026C, strain drs2, hits give low values 0.988 | locus YAL030W, strain snc1, hits give low values 0.996 | locus YBL061C, strain skt5, hits give low values 0.991 | locus YBR009C, strain hhf1, hits give low values 1.02 | locus YBR021W, strain FUR4, hits give low values 1.03 | locus YBR023C, strain chs3, hits give low values 0.992 | locus YBR171W, strain sec66, hits give low values 0.976 | locus YBR229C, strain ROT2, hits give low values 1.02 | locus YBR231C, strain swc5, hits give low values 0.99 | locus YBR279W, strain paf1, hits give low values 0.99 | locus YCL011C, strain gbp2, hits give low values 0.983 | locus YCL016C, strain dcc1, hits give low values 0.976 | locus YCL029C, strain bik1, hits give low values 1.02 | locus YCL061C, strain MRC1, hits give low values 0.982 | locus YCL069W, strain vba3, hits give low values 0.998 | locus YCR088W, strain abp1, hits give low values 1 | locus YDL005C, strain med2, hits give low values 0.964 | locus YDL035C, strain GPR1, hits give low values 1.02 | locus YDL040C, strain nat1, hits give low values 0.991 | locus YDL074C, strain BRE1, hits give low values 1.02 | locus YDL101C, strain DUN1, hits give low values 1.01 | locus YDL134C, strain PPH21, hits give low values 1.01 | locus YDL185W, strain tfp1, hits give low values 1.04 | locus YDL192W, strain arf1, hits give low values 1.03 | locus YDR001C, strain nth1, hits give low values 0.984 | locus YDR069C, strain doa4, hits give low values 0.982 | locus YDR101C, strain arx1, hits give low values 1.01 | locus YDR137W, strain rgp1, hits give low values 0.982 | locus YDR150W, strain NUM1, hits give low values 1.02 | locus YDR159W, strain sac3, hits give low values 0.986 | locus YDR162C, strain NBP2, hits give low values 1.02 | locus YDR195W, strain ref2 0.938 | locus YDR297W, strain sur2, hits give low values 0.985 | locus YDR318W, strain mcm21, hits give low values 1.02 | locus YDR334W, strain swr1, hits give low values 0.972 | locus YDR335W, strain msn5, hits give low values 0.986 | locus YDR388W, hits give low values 1.01 | locus YDR392W, strain spt3, hits give low values 0.982 | locus YDR502C, strain sam2, hits give low values 1.01 | locus YEL003W, strain gim4, hits give low values 0.995 | locus YEL037C, strain rad23, hits give low values 0.99 | locus YEL061C, strain CIN8 (second series), hits give low values 0.993 | locus YEL061C, strain CIN8, hits give low values 1.01 | locus YER015W, strain faa2, hits give low values 0.985 | locus YER016W, strain bim1, hits give low values 0.972 | locus YER110C, hits give low values 1.02 | locus YER111C, strain swi4, hits give low values 0.992 | locus YER155C, strain BEM2 (second series), hits give low values 0.992 | locus YER155C, strain BEM2, hits give low values 1.01 | locus YER167W, strain BCK2, hits give low values 1.03 | locus YFR010W, strain ubp6, hits give low values 1.01 | locus YGL078C, strain dbp3, hits give low values 1.01 | locus YGL086W, strain mad1, hits give low values 1.02 | locus YGL167C, strain pmr1, hits give low values 0.993 | locus YGL173C, strain kem1, hits give low values 0.972 | locus YGL227W, strain vid30, hits give low values 0.982 | locus YGL240W, strain doc1, hits give low values 0.988 | locus YGL248W, strain PDE1, hits give low values 1.02 | locus YGL253W, strain hxk2, hits give low values 0.985 | locus YGR078C, strain PAC10, hits give low values 1.01 | locus YGR135W, strain pre9, hits give low values 1.01 | locus YGR229C, strain SMI1, hits give low values 1.01 | locus YGR252W, strain gcn5, hits give low values 1.06 | locus YHR013C, strain ard1, hits give low values 0.947 | locus YHR027C, strain rpn1, hits give low values 0.985 | locus YHR030C, strain SLT2, hits give low values 1.01 and 0.972 | locus YHR079C, strain IRE1 (second series), hits give low values 1.01 | locus YHR079C, strain IRE1, hits give low values 0.965 | locus YHR094C, strain hxt1, hits give low values 1.02 | locus YHR129C, strain ARP1, hits give low values 1 | locus YHR142W, strain chs7, hits give low values 0.986 | locus YHR200W, strain rpn10, hits give low values 1.02 | locus YIL066C, strain RNR3, hits give low values 1.02 | locus YIL073C, strain SPO22, hits give low values 1.08 | locus YIL125W, strain kgd1, hits give low values 1.02 | locus YIR030C, strain dcg1, hits give low values 1.01 | locus YJL092W, strain hpr5, hits give low values 0.979 | locus YJL095W, strain BCK1 (second series), hits give low values 0.997 | locus YJL095W, strain BCK1, hits give low values 1.01 and 1 | locus YJL115W, strain asf1, hits give low values 0.956 | locus YJL129C, strain trk1, hits give low values 0.988 | locus YJL134W, strain LCB3, hits give low values 1.01 | locus YJL154C, strain vps35, hits give low values 0.985 | locus YJL164C, strain tpk1, hits give low values 0.994 | locus YJL166W, strain qcr8, hits give low values 0.997 | locus YJL168C, strain set2, hits give low values 1.02 | locus YJL187C, strain SWE1 (second series), hits give low values 1.01 | locus YJR043C, strain POL32, hits give low values 1.03 | locus YJR066W, strain TOR1, hits give low values 0.945
